Reference: PubChem BioAssay AID1626 (SRMLSC, 2009)
Among all 220,000 compounds or so, about 2,000 (0.91%) were called active. About 2% were inconclusive and are not listed. No stated cut-off is given here; in the data, inconclusive means inhibition above about 80% without an active follow-up result; inactive means below that; test concentration not stated here. These entries were drawn from the full list. Results with a measured potency or affinity are listed apart.

Test: M. tuberculosis H37Rv growth inhibitors, H37Rv strain (AID 1626);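 further: bacteria incubated seven days before Alamar blue readout; 0% = bacteria only wells and 100% = bacteria with antibiotic wells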
Conditions: hits give high values, concentration not given here
In the case of CCCNS(=O)(=O)c1ccc(NC(=O)Cc2cccs2)cc1, the inhibition is reported as 5.56% (inactive). For C/C=C/c1ccc(OCCCCOc2ccccc2C(C)=O)c(OC)c1, the inhibition was 6.35% (inactive). With Brc1cccc(OCCOCCn2ccnc2)c1 the inhibition was 4.09% (inactive). In the case of O=C(NCCN1CCc2ccccc2C1)C1CCN(S(=O)(=O)N2CCC3(CC2)OCCO3)CC1, the inhibition is reported as -3% (inactive). With O=C(NCc1ccco1)c1ccccc1Br the inhibition was -5.82% (inactive). For O=C(NCc1ccco1)c1ccccc1-c1ccccc1, the inhibition was -5.77% (inactive). With O=c1ccnc(SCc2ccccc2Cl)[nH]1 the inhibition was 3.49% (inactive). In the case of CC(C)c1cc(C(=O)N2CCCC(C(=O)c3ccc4ccccc4c3)C2)on1 (configuration not stated), the inhibition is reported as 5.22% (inactive). With Cc1cccc2c1NC(=O)C21N2CCCC2C(C(=O)c2ccc3ccccc3c2)C12C(=O)Nc1ccccc12 (configuration not stated) the inhibition was 21.8% (inactive). With CCc1ccc2c(c1)[C@]1(C(=O)N2)[C@@H]2C(=O)N(Cc3ccccc3)C(=O)[C@@H]2[C@@H]2CCCN21 the inhibition was 3.94% (inactive). In the case of CN(C)c1ccccc1C(=O)N1CCCC(C(=O)c2ccc3ccccc3c2)C1 (configuration not stated), the inhibition is reported as -4.94% (inactive). For CCn1nc(C)cc1C(=O)N1CCCC(C(=O)c2ccc3ccccc3c2)C1 (configuration not stated), the inhibition was 5.72% (inactive). In the case of CCc1cccc2c1NC(=O)[C@]21[C@@H]2C(=O)N(Cc3ccccc3)C(=O)[C@@H]2[C@@H]2CCCN21, the inhibition is reported as -9.59% (inactive). In the case of Nc1nc(N2CCN(C(=O)c3ccco3)CC2)nc2ccc(Br)cc12, the inhibition is reported as 10.2% (inactive). In the case of Nc1c(Cl)ncnc1N1CCCC1, the inhibition is reported as -5.84% (inactive). With CCCCOCCCNS(=O)(=O)c1ccccc1 the inhibition was -3.58% (inactive). With Cc1cc(Nc2cccc([N+](=O)[O-])c2)c2cccc(C)c2n1 the inhibition was -6.77% (inactive). In the case of Cc1ccccc1C(=O)NNC1CC(=O)N(c2ccc3c(c2)OCCO3)C1=O (configuration not stated), the inhibition is reported as -10.4% (inactive). With O=C(COC(=O)c1ccc(O)cc1)Nc1cc(C(F)(F)F)ccc1Cl the inhibition was 0.39% (inactive). With CCS(=O)(=O)CCSc1nc2ccccc2o1 the inhibition was 3.19% (inactive). In the case of c1ccc2oc(CCc3nc4ccccc4o3)nc2c1, the inhibition is reported as 0.98% (inactive). In the case of CCC(=O)c1ccc(OCCn2cnc3ccccc32)cc1, the inhibition is reported as 9.27% (inactive). With COc1ccc(NC(=O)c2ccco2)c(OC)c1 the inhibition was -9.54% (inactive). For COc1cc(NC(=O)c2ccco2)c(OC)cc1NC(=O)c1cc(OC)c(OC)c(OC)c1, the inhibition was 3.83% (inactive). With Cc1ccc(-c2nnn(CC(=O)N(CC(=O)NC3CCCCC3)c3ccc(F)c(Cl)c3)n2)o1 the inhibition was 1.56% (inactive). With O=C(Nc1ccccc1)N(Cc1ccc2c(c1)OCO2)Cc1nc2ccccc2c(=O)[nH]1 the inhibition was 9.11% (inactive). In the case of CCOC(=O)C1(CCc2ccccc2)CCN(Cc2ccc(O)cc2)CC1, the inhibition is reported as 1.73% (inactive). For CCOC(=O)C1(CCc2ccccc2)CCN(Cc2nccn2CC)CC1, the inhibition was 4.84% (inactive). With Cn1cnnc1SCNC(=O)C(F)(F)F the inhibition was -14.5% (inactive). In the case of CCN(CC)C(=O)Oc1ccc2c(=O)c(-c3ccccc3)coc2c1, the inhibition is reported as 8.19% (inactive). For Cc1oc2cc(OC(C)C(=O)O)ccc2c(=O)c1Oc1ccccc1 (configuration not stated), the inhibition was -9.62% (inactive). In the case of Cc1oc2cc(OCC(=O)O)ccc2c(=O)c1Oc1ccccc1, the inhibition is reported as -10.7% (inactive). In the case of CC(=O)Oc1ccc2c(=O)c(-c3ccccc3)coc2c1, the inhibition is reported as 71.2% (inactive). For COc1ccccc1-c1coc2cc(OC(=O)/C=C/c3ccccc3)ccc2c1=O, the inhibition was 12.4% (inactive). In the case of CCOC(=O)c1oc2cc(OC(C)=O)ccc2c(=O)c1-c1ccc(OC)c(OC)c1, the inhibition is reported as -4.14% (inactive). For COc1ccccc1-c1coc2cc(OC(=O)N3CCOCC3)ccc2c1=O, the inhibition was 0.83% (inactive). For CCOC(=O)c1oc2cc(OCC(N)=O)ccc2c(=O)c1-c1ccc(OC)c(OC)c1, the inhibition was -2.49% (inactive). With CCOC(=O)N1CCC(NC(=O)C2CCN(S(=O)(=O)c3ccc4c(c3)oc(=O)n4C)CC2)CC1 the inhibition was -3.61% (inactive). With Cc1ccc(OCCNC(=O)c2cc(C(=O)NCCOc3ccc(C)cc3)cc([N+](=O)[O-])c2)cc1 the inhibition was 1.97% (inactive). For O=C1c2cc3ccccc3c(-c3ccccc3)c2C(=O)N1c1ccccn1, the inhibition was 11.2% (inactive). With O=C(C1CCC(N2C(=O)C3CC=CCC3C2=O)CC1)N1CCCCC1 (configuration not stated) the inhibition was 0.53% (inactive). In the case of N#Cc1c2ccc(OCC(N)=O)cc2n2ccccc12, the inhibition is reported as 5.54% (inactive). For COc1ccccc1-c1coc2cc(OCC(=O)OCc3ccccc3)ccc2c1=O, the inhibition was 8.31% (inactive). For CCOc1ccccc1Oc1coc2cc(OCC(=O)O)ccc2c1=O, the inhibition was 1.18% (inactive). With COc1ccc2c(C#N)c3ccccn3c2c1 the inhibition was 8.95% (inactive). With CS(=O)(=O)Nc1ccccc1NS(C)(=O)=O the inhibition was 2.07% (inactive). In the case of Cc1nnc(SCC(=O)NCc2ccc(Cl)cc2)[nH]c1=O, the inhibition is reported as -5.88% (inactive). In the case of CC(=O)c1cccc(NC(=O)CC2S/C(=N/N=C/c3ccccc3)NC2=O)c1 (configuration not stated), the inhibition is reported as 5.53% (inactive). In the case of Cc1ccc(C(=O)CC(=O)c2cccc(F)c2)c(O)c1, the inhibition is reported as 21% (inactive). With O=C(CC(=O)c1ccccc1O)c1ccc(F)cc1 the inhibition was -0.45% (inactive). In the case of N=C1C(c2ccccc2)=C(O)CN1c1cccc(S(=O)(=O)Nc2cccc(C(F)(F)F)c2)c1, the inhibition is reported as 71.6% (inactive). For CCc1ccc(NC(=O)C(C)OC(=O)C2CCC(=O)N2)cc1 (configuration not stated), the inhibition was -4.48% (inactive). In the case of Cc1ccccc1NC(=S)NCCc1ccccn1, the inhibition is reported as 1.47% (inactive). In the case of Cc1cc(C)cc(N(CC(=O)NCC2CCCO2)C(=O)CN2C(=O)COc3ccccc32)c1 (configuration not stated), the inhibition is reported as -1.08% (inactive). In the case of COc1ccc(OCCOc2ccc(C)nc2[N+](=O)[O-])cc1, the inhibition is reported as 9.48% (inactive). For CCC(CO)NCc1ccc(Br)cc1 (configuration not stated), the inhibition was 2.11% (inactive). In the case of CCC(CO)NCC#Cc1ccccc1 (configuration not stated), the inhibition is reported as -0.71% (inactive). For CCN1CCN(C(c2cc3cccc(C)c3[nH]c2=O)c2nnnn2Cc2ccccc2)CC1 (configuration not stated), the inhibition was -2.17% (inactive). In the case of O=[N+]([O-])C(=C1Nc2ccccc2N1)C(Cl)=C(Cl)Cl, the inhibition is reported as 0.64% (inactive). In the case of O=[N+]([O-])c1ccc(O)c2ncccc12, the inhibition is reported as 79% (inactive). In the case of O=[N+]([O-])c1cc(F)c2cccnc2c1O, the inhibition is reported as -0.05% (inactive). With Clc1cc2cccnc2c2ccccc12 the inhibition was -3.53% (inactive). For Cc1ccc([N+](=O)[O-])c2cccnc12, the inhibition was -9.13% (inactive). With O=[N+]([O-])c1cc(Cl)c2cccnc2c1O the inhibition was 3.31% (inactive). In the case of CCOC(=O)COc1cc([N+](=O)[O-])cc2cccnc12, the inhibition is reported as 3.26% (inactive). For COC(=O)c1ccc(COc2cc([N+](=O)[O-])cc3cccnc23)cc1, the inhibition was -7.07% (inactive). With Oc1c(I)cc(I)c2cccnc12 the inhibition was 76.2% (inactive). In the case of CCOc1ccccc1CN1C(=O)c2ccccc2C1C(=O)NCC1CCCO1 (configuration not stated), the inhibition is reported as 1.98% (inactive). For Cc1cc(C)n2c(Br)c(CN3CC4CC(C3)c3cccc(=O)n3C4)nc2n1 (configuration not stated), the inhibition was 9.25% (inactive). For Brc1ccccc1-c1cnco1, the inhibition was -1.43% (inactive). With Cc1cccc(OCC(=O)N2CCN(C(=O)c3ccco3)CC2)c1 the inhibition was -15.9% (inactive). With COc1ccc(-n2c(C)nc3c(cnn3-c3ccc(C)c(C)c3)c2=O)cc1 the inhibition was 17.5% (inactive). In the case of O=c1cc(CSc2n[nH]c(-c3ccncc3)n2)nc2sccn12, the inhibition is reported as 1.39% (inactive). In the case of Oc1ccc(CN2CCc3ccccc3C2)c2cccnc12, the inhibition is reported as 1.81% (inactive). In the case of OCCN1CCN(Cc2cc(Cl)c3cccnc3c2O)CC1, the inhibition is reported as -5.12% (inactive). For CCN(CC)C(=O)Oc1c(Cl)cc(Cl)c2cccnc12, the inhibition was 4.99% (inactive). In the case of CN(C)C(=O)Oc1c(Cl)cc(Cl)c2cccnc12, the inhibition is reported as 1.37% (inactive). With CCOC(=O)CN1C(=O)S/C(=C/c2cc(C)n(C)c2C)C1=O the inhibition was 8.52% (inactive). In the case of CC(NCCN(C)C)C(=O)C12CC3CC(CC(C3)C1)C2 (configuration not stated), the inhibition is reported as 6.21% (inactive). For Cc1ccc(NCCC#N)cc1C, the inhibition was -1.15% (inactive). In the case of CCn1c(SCC(=O)NCc2ccccc2)nnc1-c1ccccc1O, the inhibition is reported as -6.19% (inactive). In the case of CCOc1cc(/C=N/NC(=O)CSc2nncn2C)ccc1OCc1ccccc1, the inhibition is reported as -1.69% (inactive). For CCOC(=O)c1[nH]ncc1CN1CCC(Cc2cccc(OC)c2)(C(=O)OCC)CC1, the inhibition was -9.77% (inactive). In the case of O=C(OCC(=O)N1CCCc2ccccc21)c1cncc(Br)c1, the inhibition is reported as -11.1% (inactive). With Cn1c(O)c(C(c2ccncc2)c2c(O)n(C)c(=S)n(C)c2=O)c(=O)n(C)c1=S the inhibition was -3.3% (inactive). In the case of OCc1cn(-c2ccccc2)nc1-c1ccc(-c2nn(-c3ccccc3)cc2CO)cc1, the inhibition is reported as -1.67% (inactive). For COc1ccc(-c2nn(-c3ccccc3)cc2CO)cc1, the inhibition was 5.02% (inactive). For Cc1ccc(-c2nn(-c3ccccc3)cc2CSC(=N)N)cc1, the inhibition was 50.3% (inactive). For O=C(O)Cc1cn(-c2ccccc2)nc1-c1ccccc1, the inhibition was 3.9% (inactive). For Cc1cc(C)c(NC(N)=S)c(C)c1, the inhibition was 5.56% (inactive). In the case of O=C(Nc1ccc2c(c1)Cc1ccccc1-2)c1cc2ccccc2o1, the inhibition is reported as 34.9% (inactive). With CCOC(=O)/C(C(C)=O)=C1/OC(=O)c2ccccc21 the inhibition was 2.35% (inactive). With COc1ccc(N2CCN(S(=O)(=O)c3ccc(OC)cc3)CC2)cc1 the inhibition was 6.85% (inactive). In the case of O=C(Nc1ccc(F)cc1F)C1(c2cccs2)CCOCC1, the inhibition is reported as 4.02% (inactive). With CCc1ccc(CCC(=O)Nc2ccc(C)cc2C)o1 the inhibition was 12.7% (inactive). For COC(=O)CCC(=O)Nc1ccc(OC)cc1, the inhibition was 1.4% (inactive). In the case of Cc1ccc(NC(=O)CCSCCC(=O)Nc2ccc(C)c(C)c2)cc1C, the inhibition is reported as 7.02% (inactive). In the case of O=C(CCC1COc2ccccc2O1)Nc1cccnc1 (configuration not stated), the inhibition is reported as -8.19% (inactive). In the case of Cc1cc(C)nc(NS(=O)(=O)c2ccc(NC(=O)CCC3COc4ccccc4O3)cc2)n1 (configuration not stated), the inhibition is reported as 0.51% (inactive). With CCOC(=O)c1c(NC(=O)CCc2ccc(CC)o2)sc(C)c1C the inhibition was -6.75% (inactive). With CCc1ccc(CCC(=O)Nc2ccc(C(C)=O)cc2)o1 the inhibition was 7.37% (inactive). For CCc1ccc(CCC(=O)Nc2ccc(S(N)(=O)=O)cc2)o1, the inhibition was 1.79% (inactive).
